Test results reported in PubChem BioAssay AID686978 (National Center for Advancing Translational Sciences (NCATS), 2013).
The campaign covered roughly 420,000 compounds. About 64,000 (15%) were called active. Not shown: some 27% with an inconclusive outcome. Only a sample is shown. Values without a mark were called inactive. Calls follow the shape of the dose curve; as a rule, active = well fitted inhibition curve with a large enough effect; inconclusive = small, poorly fitted or top-dose-only effect; inactive = flat fitted curve, though single readings scatter.

Test: qHTS for Inhibitors of human tyrosyl-DNA phosphodiesterase 1 (TDP1): qHTS in cells in absence of CPT; also: nearly all actives have a fitted effect of over 55% in size
Settings: DT40 Tdp1-/- hTDP1 cells, no CPT, ATP luminescence, 48 h; activity change, negative = growth inhibition: at 46.2 µM (top of the series)
Summary of the method: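 DT40 Tdp1-/-;hTDP1 cells, no CPT (DMSO vehicle only), 400 cells/well; compounds pin-transferred; ≥48 hr, 37 °C; CellTiter-Glo 30 min RT dark, luminescence read.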
% is scaled to controls: 0 for no effect and ±100 for the full control effect; potency is read from the fitted curve at half-maximal effect.

| SMILES | activity change, negative = growth inhibition [%] | Potency |
| --- | --- | --- |
| CS(=O)(=O)N1CCc2cc(C(=O)Nc3ccccc3Br)ccc21 | 6.47 |  |
| Cc1nn(CC(=O)Nc2ccc(N(C)C)cc2)c(C)c1[N+](=O)[O-] | -26.8 |  |
| COc1ccccc1C(=O)Nn1cnnc1 | 3.96 |  |
| CCOc1ccc(NS(=O)(=O)c2ccc(C(=O)NCC(c3ccccc3OC)N3CCCC3)cc2)cc1 (configuration not stated) |  | 18.4 µM (active) |
| Cc1cc(C)cc(OCc2nnc(SCC(=O)Nc3ccccc3)o2)c1 | -0.595 |  |
| CCOc1ccccc1NC(=O)CCn1cnnn1 | -0.862 |  |
| CCOc1ccc(S(=O)(=O)N(CC(=O)NCC(F)(F)F)Cc2ccco2)cc1 | -22.4 |  |
| CSc1ccccc1NC(=O)c1ccc2c(c1)CCN2S(C)(=O)=O | -18.4 |  |
| CC1CN(C(=O)CCC(=O)NCc2cccnc2)c2ccccc2O1 (configuration not stated) | -9.83 |  |
| COc1ccccc1NC(=O)C(C)OC(=O)CC1CCCC1 (configuration not stated) | -0.667 |  |
| O=C1C(=O)N(CC2COc3ccccc3O2)c2ccccc21 (configuration not stated) |  | 1.46 µM (active) |
| O=C(COc1ccccc1[N+](=O)[O-])N/N=C/c1ccc[nH]1 | -15.9 |  |
| Cc1ccc(S(=O)(=O)N2CCC(C(=O)N[C@@H](C)C(=O)NCc3ccco3)CC2)cc1 | -26.1 |  |
| CCC(C)NC(=O)CSC1=Nc2ccccc2C2=NC(CCC(=O)NCc3ccco3)C(=O)N12 (configuration not stated) | -3 |  |
| N#Cc1ccc(-c2ccc3nccn3c2)cc1 | -7.83 |  |
| CCOc1ccc(CNC(=O)c2ccc3c(c2)nnn3C2CCCC2)cc1 | -25 |  |
| CC1C(=O)C(C)C(c2ccc(O)cc2)NC1c1ccc(O)cc1 (configuration not stated) | -8.1 |  |
| Cc1sc2nc(SCC(N)=O)n(C)c(=O)c2c1C | -15.2 |  |
| Oc1ccc2ccccc2c1C=Nc1ccccc1 | -14.9 |  |
| CC[C@@H]1CC2=C(C(=O)OC(C)(C)O2)[C@@H](CC)O1 | -9.09 |  |
| COC(=O)C1=C(C(=O)OC)[C@@H]2N(C)c3ccccc3[C@@]23C[C@@H](C(=O)OC)N(C(C)=O)C3=N1 | 1.75 |  |
| Cc1cc(C(=O)OCC(=O)Nc2ccc(F)c(F)c2)c(C)o1 | -2.49 |  |
| Clc1cccc(N=C2NN=C(c3ccc4c(c3)OCCO4)CS2)c1 |  | 10.3 µM (active) |
| Cc1nc(SCC(=O)c2ccccc2)c([N+](=O)[O-])[nH]1 | -10.8 |  |
| COc1ccc(S(=O)(=O)n2cnc3ccccc32)c(C)c1 |  | 10.3 µM (active) |
| CC1CCCN(CC(O)COCc2ccccc2)C1 (configuration not stated) | 0.169 |  |

| SMILES | activity change, negative = growth inhibition [%] | Potency |
| --- | --- | --- |
| CN1C(=O)/C(=C/c2ccco2)SC1=Nc1cccc(C(=O)O)c1 | -0.247 |  |
| CNS(=O)(=O)c1ccc(N2CCCC2=O)c([N+](=O)[O-])c1 | -18.6 |  |
| CC(C)NC(=O)NC(=O)COC(=O)c1ccc(NC(=O)CC#N)cc1 | 5.12 |  |
| COC(=O)c1cc(Oc2ccc(S(=O)(=O)N3CCOCC3)cc2[N+](=O)[O-])cc(C(=O)OC)c1 | -27.7 |  |
| CC(CC(=O)N1CCN(S(=O)(=O)c2ccccc2)CC1)n1cncn1 (configuration not stated) | -11.7 |  |
| Cc1ccc(NC(=O)Cn2c(C)csc2=O)cc1 | -14.9 |  |
| COc1ccc(Br)cc1CN(C)CC(=O)Nc1cc([N+](=O)[O-])ccc1OC |  | 16.4 µM (active) |
| CC(=O)Nc1cccc(OCC(=O)/C=C2\N(C)c3ccccc3C2(C)C)c1 |  | 7.31 µM (active) |
| O=C(COC(=O)c1ccc(O)cc1O)NC(=O)c1ccccc1 | -21.6 |  |
| O=C(O)CSc1c2c(nc3cc(C(=O)Nc4cccc(C(F)(F)F)c4)ccc13)CCCC2 | -1.66 |  |
| Cc1cc(C(=O)NCCCc2ccccc2)no1 | -4.19 |  |
| COc1cc(C2C(C(=O)Nc3ccc(F)cc3)=C(C)Nc3nc(CCCO)nn32)cc(OC)c1OC (configuration not stated) |  | inactive |
| CC(C)OC(=O)c1c(NC(=O)c2ccco2)sc2c1CCCC2 | 2.44 |  |
| CCc1cc2c(N3CCN(c4nnc(CC)s4)CC3)ncnc2s1 |  | 8.2 µM (active) |
| CCc1[nH]nc(C(=O)N2CCCC(CNS(=O)(=O)c3cccs3)C2)c1C (configuration not stated) | -1.36 |  |
| COc1ccc(/C=C2/SC(=O)N(CCCCCC(=O)Nc3ccccc3C(=O)O)C2=S)cc1 | -28 |  |
| COc1ccc(NC(=S)SC)cc1OC | -28.8 |  |
| CCOc1ccc(CNC(=O)C2CCCN(S(=O)(=O)N(CC)c3ccc(OCC)cc3)C2)cc1 (configuration not stated) |  | 20.6 µM (active) |
| CC1(C)CC(=O)C2=C(C1)N=C1SCCC(=O)N1C2c1ccc(C(F)(F)F)cc1 (configuration not stated) | -20.3 |  |
| O=C(CN1C(=O)S/C(=C\c2ccccc2F)C1=O)NCCCn1ccnc1 | 0.574 |  |
| O=S(=O)(NCc1cccnc1)c1ccc(Br)s1 | -14.7 |  |
| CCCCN(CC)C(=O)C1CCCN(S(=O)(=O)c2cccc3nsnc23)C1 (configuration not stated) |  | 18.4 µM (active) |
| C=CC[C@@H](Cc1ccc(F)cc1)C(=O)OC[C@H]1CCCN1C(=O)[C@H](CC=C)CC(=O)N(CCO)Cc1ccccc1 |  | 18.4 µM (active) |
| COc1ccc(CCN2C(=O)c3[nH]nc(-c4ccccc4O)c3C2c2ccc(C)cc2)cc1OC (configuration not stated) |  | 18.4 µM (active) |
| O=C(O)c1[nH]c2ccccc2c1C(c1cccc(O)c1)c1c(C(=O)O)[nH]c2ccccc12 | 14.1 |  |
| COc1cccc(NC(=O)N2CCC(NC(=O)C(Cc3cccc(C)c3)NC(C)=O)CC2)c1 (configuration not stated) | 19.9 |  |
